Laboratory results published in PubChem BioAssay (NCI).
About 83,000 compounds went through this panel and 20% of them were active in at least one assay; those are over-represented in the sample as a whole.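 Results are percent growth after 48 hours of single-concentration exposure. 100 means growth as in untreated cells, lower positive values show inhibition; negative values down to -100 show cell death.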 Active and inactive are the calls of the source. Rule for the calls: active = growth percent below 10; inactive = the rest.

Legend:
Assay in all cases: NCI-60 one-dose screen, 48 h (100 = growth as untreated, 0 = no growth, -100 = all killed)
Conditions in all cases: 10 µM unless noted
RPMI-8226 leukemia = tested on: RPMI-8226 leukemia
OVCAR-8 ovarian = tested on: OVCAR-8 ovarian
OVCAR-5 ovarian = tested on: OVCAR-5 ovarian
OVCAR-4 ovarian = tested on: OVCAR-4 ovarian
SK-OV-3 ovarian = tested on: SK-OV-3 ovarian
IGROV1 ovarian = tested on: IGROV1 ovarian
OVCAR-3 ovarian = tested on: OVCAR-3 ovarian
HS 578T breast = tested on: HS 578T breast
NCI/ADR-RES ovarian = tested on: NCI/ADR-RES ovarian
T-47D breast = tested on: T-47D breast
BT-549 breast = tested on: BT-549 breast
MDA-MB-435 melanoma = tested on: MDA-MB-435 melanoma
MCF7 breast = tested on: MCF7 breast
HCT-116 colon = tested on: HCT-116 colon
HCC-2998 colon = tested on: HCC-2998 colon
KM12 colon = tested on: KM12 colon
SW-620 colon = tested on: SW-620 colon

Measured: growth

C=C1C(=O)O[C@H]2[C@H]1CC/C(Cn1cc(Cc3c[nH]c4ccccc34)nn1)=C\CC[C@@]1(C)O[C@@H]21
active: RPMI-8226 leukemia -26% | OVCAR-8 ovarian 0.832% | OVCAR-3 ovarian -28.3% | T-47D breast 1.32% | MCF7 breast -61.2% | HCT-116 colon -89.5%
inactive: OVCAR-5 ovarian 76.2% | OVCAR-4 ovarian 43.8% | SK-OV-3 ovarian 97.1% | IGROV1 ovarian 40.2% | HS 578T breast 73.5% | NCI/ADR-RES ovarian 85.8% | BT-549 breast 44.2% | MDA-MB-435 melanoma 13.6% | HCC-2998 colon 61.5% | KM12 colon 67.2%

CC/C(=C(\c1ccccc1)c1ccc(OCCNC)cc1)c1ccccc1
active: RPMI-8226 leukemia -40.9% | OVCAR-8 ovarian -49.6% | OVCAR-5 ovarian -85.2% | OVCAR-4 ovarian -67.1% | SK-OV-3 ovarian -53.8% | IGROV1 ovarian -93% | OVCAR-3 ovarian -92.1% | HS 578T breast -55.6% | NCI/ADR-RES ovarian -87.3% | BT-549 breast -91.2% | MDA-MB-435 melanoma -93.8% | SW-620 colon -57.6% | MCF7 breast -95.8% | HCT-116 colon -96% | HCC-2998 colon -99.7% | KM12 colon -77.7%

NS(=O)(=O)c1ccc(-n2ncc3c(=O)[nH]c(CN4CCN(c5cc6c(cc5F)c(=O)c(C(=O)O)cn6C5CC5)CC4)nc32)cc1
inactive: RPMI-8226 leukemia 105% | OVCAR-8 ovarian 97.8% | OVCAR-5 ovarian 97.6% | OVCAR-4 ovarian 104% | SK-OV-3 ovarian 107% | IGROV1 ovarian 92.8% | OVCAR-3 ovarian 107% | NCI/ADR-RES ovarian 94.4% | T-47D breast 106% | BT-549 breast 68.9% | MDA-MB-435 melanoma 99.9% | SW-620 colon 98.8% | MCF7 breast 94.9% | HCT-116 colon 100% | HCC-2998 colon 93.9% | KM12 colon 102%

Cn1c2ccccc2c2c3[nH]c(=O)[nH]c(=O)c3c3c4ccccc4n(C)c3c21
active: OVCAR-4 ovarian -10.1% | OVCAR-3 ovarian 4.89% | HS 578T breast -7.29%
inactive: RPMI-8226 leukemia 33.1% | OVCAR-8 ovarian 31.3% | OVCAR-5 ovarian 23.8% | SK-OV-3 ovarian 48.6% | IGROV1 ovarian 22.5% | NCI/ADR-RES ovarian 32.2% | T-47D breast 42.5% | BT-549 breast 39.7% | MDA-MB-435 melanoma 36.5% | MCF7 breast 32.9% | HCT-116 colon 17.6% | HCC-2998 colon 73.9% | KM12 colon 24.2%

CC(C)CC(CC1=CCC2CC1C2(C)C)C1=C(O)C(C)(C)C(=O)C(C)(C)C1=O (centres undefined)
inactive: OVCAR-5 ovarian 22.7% | OVCAR-4 ovarian 32.5% | IGROV1 ovarian 39% | OVCAR-3 ovarian 16.2% | MDA-MB-435 melanoma 11% | SW-620 colon 14.2% | HCC-2998 colon 17.6%
active: RPMI-8226 leukemia -26.4% | OVCAR-8 ovarian 5.12% | SK-OV-3 ovarian -12.6% | NCI/ADR-RES ovarian 7.18% | T-47D breast 4.63% | BT-549 breast -6.03% | MCF7 breast 7.94% | HCT-116 colon 6.3% | KM12 colon 9.6%

COc1cc2c(=O)n(CC3CCCCC3)c3c4cc[nH]c4ncc3c2cc1OC
active: HS 578T breast -4.62%
inactive: RPMI-8226 leukemia 34.5% | OVCAR-8 ovarian 26.9% | OVCAR-5 ovarian 52.3% | OVCAR-4 ovarian 19.3% | SK-OV-3 ovarian 47.7% | OVCAR-3 ovarian 38.7% | NCI/ADR-RES ovarian 33.8% | T-47D breast 44.9% | BT-549 breast 25.9% | MDA-MB-435 melanoma 55.3% | SW-620 colon 30.3% | MCF7 breast 19.8% | HCT-116 colon 28.9% | HCC-2998 colon 62.3% | KM12 colon 19%

NCCN1CCN(c2nccc(-c3ccc4ccccc4c3)n2)CC1
inactive: OVCAR-8 ovarian 71.3% | OVCAR-5 ovarian 73.8% | OVCAR-4 ovarian 78.7% | SK-OV-3 ovarian 88.6% | IGROV1 ovarian 51.2% | OVCAR-3 ovarian 73.8% | HS 578T breast 63.9% | NCI/ADR-RES ovarian 69.4% | T-47D breast 43.1% | BT-549 breast 82.2% | MCF7 breast 51.2% | HCC-2998 colon 14% | KM12 colon 48.1%
active: RPMI-8226 leukemia 5.16% | MDA-MB-435 melanoma -26.4% | SW-620 colon -37.9% | HCT-116 colon 3.52%

COc1c(C2CC(=O)Nc3c2cnn3Cc2ccco2)cc2c(c1OC)OCO2 (centres undefined)
active: RPMI-8226 leukemia -1.94% | SK-OV-3 ovarian -9.03% | OVCAR-3 ovarian -35.9% | NCI/ADR-RES ovarian 4.88% | BT-549 breast 8.74% | MDA-MB-435 melanoma -58.4%
inactive: OVCAR-8 ovarian 18% | OVCAR-5 ovarian 40.8% | OVCAR-4 ovarian 39.2% | IGROV1 ovarian 52.8% | HS 578T breast 30.4% | T-47D breast 55.6% | MCF7 breast 12.8% | HCT-116 colon 12.8% | KM12 colon 16.8%

NC(N)=Nc1ccc(S(=O)(=O)O)cc1
inactive: RPMI-8226 leukemia 101% | OVCAR-8 ovarian 107% | OVCAR-5 ovarian 99.7% | OVCAR-4 ovarian 95.5% | SK-OV-3 ovarian 96.7% | IGROV1 ovarian 121% | OVCAR-3 ovarian 129% | HS 578T breast 105% | NCI/ADR-RES ovarian 93.6% | T-47D breast 114% | BT-549 breast 119% | MDA-MB-435 melanoma 106% | SW-620 colon 103% | MCF7 breast 102% | HCT-116 colon 107% | KM12 colon 116%

N=c1c2ccccc2nc2n1CCCCC2
inactive: RPMI-8226 leukemia 105% | OVCAR-8 ovarian 114% | OVCAR-5 ovarian 96.1% | OVCAR-4 ovarian 107% | SK-OV-3 ovarian 112% | IGROV1 ovarian 106% | OVCAR-3 ovarian 116% | NCI/ADR-RES ovarian 105% | T-47D breast 111% | BT-549 breast 117% | MDA-MB-435 melanoma 103% | MCF7 breast 99.4% | HCT-116 colon 109% | HCC-2998 colon 106% | KM12 colon 112%

O=C(O)c1ccc(=O)[nH]n1
inactive: RPMI-8226 leukemia 107% | OVCAR-8 ovarian 103% | OVCAR-5 ovarian 104% | OVCAR-4 ovarian 113% | SK-OV-3 ovarian 106% | IGROV1 ovarian 137% | OVCAR-3 ovarian 115% | HS 578T breast 111% | NCI/ADR-RES ovarian 109% | T-47D breast 105% | BT-549 breast 106% | MDA-MB-435 melanoma 112% | SW-620 colon 102% | MCF7 breast 97.2% | HCT-116 colon 106% | KM12 colon 123%

O=C1C=CC(=O)c2c1nc1n2CCCC1
active: MDA-MB-435 melanoma -68.5%
inactive: RPMI-8226 leukemia 116% | OVCAR-8 ovarian 92% | OVCAR-5 ovarian 112% | OVCAR-4 ovarian 101% | SK-OV-3 ovarian 92.5% | IGROV1 ovarian 103% | OVCAR-3 ovarian 21% | NCI/ADR-RES ovarian 89.6% | T-47D breast 86.7% | BT-549 breast 95.2% | SW-620 colon 62.3% | MCF7 breast 57.8% | HCT-116 colon 91.9% | HCC-2998 colon 57.6% | KM12 colon 75%

C#Cc1nc(Nc2cc(C)[nH]n2)c2ccccc2n1
inactive: SK-OV-3 ovarian 21.1%
active: RPMI-8226 leukemia -16.5% | OVCAR-8 ovarian -19.2% | OVCAR-5 ovarian -28.5% | OVCAR-4 ovarian -55.2% | IGROV1 ovarian -62.7% | OVCAR-3 ovarian -71% | HS 578T breast -1.95% | NCI/ADR-RES ovarian 9.77% | T-47D breast -36.8% | BT-549 breast -34.9% | MDA-MB-435 melanoma -75.5% | SW-620 colon -25.6% | MCF7 breast -25.8% | HCT-116 colon -12.7% | HCC-2998 colon -91% | KM12 colon -73.1%

NC(=S)N/N=C/c1cc(-c2cccc(N)c2)ccn1
inactive: RPMI-8226 leukemia 12.2% | OVCAR-8 ovarian 21.6% | OVCAR-5 ovarian 46.1% | OVCAR-4 ovarian 47.3% | SK-OV-3 ovarian 27.5% | IGROV1 ovarian 16% | OVCAR-3 ovarian 40.8% | HS 578T breast 38.1% | NCI/ADR-RES ovarian 21.2% | T-47D breast 10.8% | BT-549 breast 55.4% | MDA-MB-435 melanoma 32.9% | SW-620 colon 35.6% | MCF7 breast 21.9% | HCT-116 colon 28.4% | KM12 colon 30%

COc1cccc2c1C(=O)c1c(O)c3c(c(O)c1C2=O)C[C@@](O)(/C(C)=N/NC(=O)c1ccc(Cl)cc1)C[C@@H]3OC1CC(N)C(O)C(C)O1 (some centres undefined)
active: RPMI-8226 leukemia -28.7% | OVCAR-8 ovarian -49.9% | OVCAR-4 ovarian -9.91% | SK-OV-3 ovarian 5.07% | IGROV1 ovarian -21.8% | OVCAR-3 ovarian -28.5% | T-47D breast -11.6% | BT-549 breast -45.3% | MDA-MB-435 melanoma -87.3% | SW-620 colon -36.6% | MCF7 breast -13.8% | HCT-116 colon 7.54% | HCC-2998 colon -45% | KM12 colon -26.2%
inactive: OVCAR-5 ovarian 13.9% | NCI/ADR-RES ovarian 47.8%

CCOc1ccc(Nc2nc(-c3c(C)nc4ncccn34)cs2)cc1
inactive: OVCAR-8 ovarian 16.5% | OVCAR-5 ovarian 20.7% | OVCAR-4 ovarian 39.6% | IGROV1 ovarian 33.7% | HS 578T breast 34.1% | BT-549 breast 20.6% | SW-620 colon 24.6% | MCF7 breast 15% | HCC-2998 colon 23.4%
active: RPMI-8226 leukemia -9.92% | SK-OV-3 ovarian 3.86% | OVCAR-3 ovarian -20.9% | NCI/ADR-RES ovarian 8.95% | MDA-MB-435 melanoma -41% | HCT-116 colon 2.95% | KM12 colon 6.58%

COc1ccccc1-c1ccc2c(N)c(C(=O)c3ccc4c(c3)OCO4)sc2n1
inactive: RPMI-8226 leukemia 62.2% | OVCAR-8 ovarian 73.8% | OVCAR-5 ovarian 87.7% | OVCAR-4 ovarian 95.7% | SK-OV-3 ovarian 78.3% | IGROV1 ovarian 78.1% | OVCAR-3 ovarian 69.8% | HS 578T breast 87.6% | NCI/ADR-RES ovarian 38.7% | BT-549 breast 71.4% | SW-620 colon 42.2% | MCF7 breast 36.3% | HCT-116 colon 42.4% | HCC-2998 colon 71.4% | KM12 colon 53.8%
active: MDA-MB-435 melanoma 2.68%

Oc1cc(O)c2c(=S)cc(-c3ccc(Cl)cc3)oc2c1
inactive: OVCAR-8 ovarian 35% | OVCAR-5 ovarian 60.3% | SK-OV-3 ovarian 61.8% | IGROV1 ovarian 26.1% | OVCAR-3 ovarian 17.6% | NCI/ADR-RES ovarian 25.5% | BT-549 breast 38.4% | MDA-MB-435 melanoma 25.9% | SW-620 colon 41.5% | HCT-116 colon 17.6% | HCC-2998 colon 57.7% | KM12 colon 38.7%
active: RPMI-8226 leukemia -4.71% | OVCAR-4 ovarian 6.46% | T-47D breast 0.614% | MCF7 breast 6.22%

CCOC(=O)C12CCCC1=CC(=O)CC2 (centres undefined)
inactive: RPMI-8226 leukemia 98.5% | OVCAR-8 ovarian 96.5% | OVCAR-5 ovarian 96.3% | OVCAR-4 ovarian 112% | SK-OV-3 ovarian 102% | IGROV1 ovarian 103% | OVCAR-3 ovarian 116% | HS 578T breast 98.2% | NCI/ADR-RES ovarian 104% | BT-549 breast 110% | MDA-MB-435 melanoma 112% | SW-620 colon 109% | MCF7 breast 101% | HCT-116 colon 105% | HCC-2998 colon 105% | KM12 colon 106%
